Screens as filed in PubChem BioAssay.
Most compounds without a hit are left out; they make up all but 1.2% or so of the library.
PfHsp40 rescue – compounds rescuing yeast from Plasmodium falciparum HSP40 toxicity; growth rescue, % at 12.5 µM; hit rate 0.68% among 340,000; S. cerevisiae expressing PfHsp40, growth rescue, ATP luminescence; in the data active means growth rescue above about 28%, passing the limit was not always enough; inconclusive means no clear call, values can overlap the other calls;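 further: yeast W303a lacking pdr1 and pdr3 grown in galactose medium; growth measured after three days at 30 °C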
BioA inh – blocks M. tuberculosis BioA enzyme activity. purified M. tuberculosis BioA enzyme, plate reader. inhibition, % at 9.99 µM. hit rate 0.096% among 360,000; in the data active means inhibition above about 40%; inconclusive means no clear call, values can overlap the other calls
FadD28 binding – inhibitors of Mycobacterium tuberculosis FadD28 bisubstrate binding; FadD28 bisubstrate probe binding, fluorescence polarization; inhibition, % at 12.5 µM; hit rate 0.22% among 360,000; AID 588549; in the data active means inhibition above about 8.5%, passing the limit was not always enough; inconclusive means no clear call, values can overlap the other calls
Y pestis TopoI – blocks Yersinia pestis topoisomerase I activity; AID 504884; activity, % at 10 µM; Y. pestis Topo-I cleavage product accumulation, plate reader; hit rate 0.064% among 360,000; in the data active means activity above about 50%, passing the limit was not always enough; inconclusive means no clear call, values can overlap the other calls
TcdB inh – inhibitors of Clostridioides difficile toxin B glycohydrolase; TcdB glycohydrolase enzymatic assay, plate reader; inhibition, % at 9.99 µM; hit rate 0.24% among 350,000; AID 652162; in the data active means inhibition above about 10%
PrP UTR inh – inhibition of PrP 5' UTR reporter expression; cell-based PrP 5' UTR mRNA reporter, plate reader; inhibition, % (no concentration beside the values); hit rate 0.35% among 340,000; in the data active means inhibition above about 52%
PrP UTR cherry – prion 5' UTR mRNA inhibition, cherry-pick retest; cell-based prion protein 5' UTR reporter, plate reader; shares compounds with PrP UTR inh; inhibition, % at 2.5 µM; hit rate 48% among 1,100; in the data active means inhibition above about 54%; inconclusive means no clear call, values can overlap the other calls
Each line names hits and unclear results; the compound was inactive in the other large screens (follow-up assays come after a bar, where shown).

Cc1cc(/C=N/Nc2ncnc(N)c2[N+](=O)[O-])c(C)n1-c1ccccc1	PrP UTR inh 77 | PrP UTR cherry 78
O=C(NCCc1ccccc1F)c1ccc2c(c1)OCCO2	PrP UTR inh 89 | PrP UTR cherry 93
COC(=O)Cc1[nH]n(-c2nc3ccccc3s2)c(=O)c1C(C)=Nc1ccc(Cl)cc1	PrP UTR inh 91 (no result: BioA inh) | PrP UTR cherry 87
O=c1[nH]cnc2c1ncn2[C@@H]1O[C@H](CO)[C@@H](O)[C@H]1O	PrP UTR inh 79 | PrP UTR cherry inactive
CN(C)Cc1cn(CC[C@@H]2CC[C@@H](NC(=O)Nc3ccccc3F)[C@H](CO)O2)nn1	none (no result: PfHsp40 rescue, FadD28 binding, Y pestis TopoI, PrP UTR inh)
COc1ccc(OC)c(-c2nnc3n2N=C(c2ccc(OC)c(OC)c2)CS3)c1	PrP UTR inh 56 | PrP UTR cherry 83
COC(=O)Cc1[nH]n(-c2nc3ccccc3s2)c(=O)c1C(C)=Nc1ccc(C)cc1	PrP UTR inh 92 (no result: BioA inh) | PrP UTR cherry 92
O=C(C1CCC1)N1CC[C@@H]2[C@@H](CO)Nc3ccc(Br)cc3[C@@H]21	none (no result: PfHsp40 rescue, BioA inh, FadD28 binding, Y pestis TopoI, PrP UTR inh)
CCCC#Cc1cnc2c(c1)C(=O)N([C@H](C)CO)C[C@@H](C)[C@@H](CN(C)C(=O)C1CCCCC1)O2	none (no result: PfHsp40 rescue, FadD28 binding, Y pestis TopoI, TcdB inh, PrP UTR inh)
CN1C(CCl)Nc2cc(Cl)c(S(N)(=O)=O)cc2S1(=O)=O (stereo not given)	PrP UTR inh 77 | PrP UTR cherry inactive
CC(=O)OCC1OC(n2cc(F)c(=O)[nH]c2=O)C(OC(C)=O)C1OC(C)=O (stereo not given)	none
CCC(=O)N1CC[C@@H]2[C@H]1c1cc(-c3ccccc3)ccc1N(C)[C@@H]2CO	none (no result: PfHsp40 rescue, FadD28 binding, Y pestis TopoI, PrP UTR inh)
CCCOc1ccc(C(=O)C(c2ccccc2)N2CCOCC2)cc1 (stereo not given)	none (no result: TcdB inh)
COc1ccc(-c2cc(-c3cccs3)c(C#N)c(SCC(=O)NCc3ccco3)n2)cc1	PrP UTR inh 68 (no result: TcdB inh) | PrP UTR cherry 86
COCC(=O)N1CC[C@H]2[C@@H]1c1cc(-c3cccc(OC)c3)ccc1N(C)[C@H]2CO	none (no result: PfHsp40 rescue, BioA inh, FadD28 binding, Y pestis TopoI, PrP UTR inh)
Cc1ccc(-c2ccc([C@H]3[C@H](CO)N4CCCCN(C(=O)Nc5cccc(F)c5)C[C@@H]34)cc2)cc1	none (no result: PfHsp40 rescue, FadD28 binding, Y pestis TopoI, TcdB inh, PrP UTR inh)
COc1ccc(S(=O)(=O)N2CCCC2CNC(=O)C(=O)Nc2ccc(C)cc2)cc1 (stereo not given)	none
COc1cc(/C=C2\C(=O)NC(=O)N(c3ccccc3)C2=O)c([N+](=O)[O-])cc1OC	none
CCOC(=O)CC/C(C)=N\N=C1\SC(CC(=O)O)C(=O)N1c1ccccc1 (stereo not given)	PrP UTR inh 85 (no result: BioA inh) | PrP UTR cherry inactive
O=C(Nc1cccnc1)c1ccccc1Oc1ccccc1	none (no result: TcdB inh)
O=C(NCC[C@H]1CC[C@H](NS(=O)(=O)c2ccccc2)[C@@H](CO)O1)c1cc(Cl)cc(Cl)c1	none (no result: PfHsp40 rescue, FadD28 binding, Y pestis TopoI, PrP UTR inh)
CCOc1ccc(C(=O)C(c2ccccc2)N2CCOCC2)cc1 (stereo not given)	PrP UTR inh 82 (no result: TcdB inh) | PrP UTR cherry inactive
O=C(COc1cccc(C(F)(F)F)c1)NNC(=O)c1ccc(=O)[nH]c1	PrP UTR inh 65 | PrP UTR cherry inactive
CCCNC(=O)C[C@@H]1CC[C@H]2[C@@H](COc3ccc(NC(=O)c4cccc(F)c4)cc3C(=O)N2C)O1	none (no result: PfHsp40 rescue, FadD28 binding, Y pestis TopoI, PrP UTR inh)
COc1ccc(C2=Nn3c(nnc3-c3ccccc3F)SC2)cc1OC1CCCC1	none
COCCNC(=O)C[C@@H]1C[C@H]2c3cc(NC(=O)NC4CCCC4)ccc3O[C@H]2[C@@H](CO)O1	none (no result: PfHsp40 rescue, FadD28 binding, Y pestis TopoI, PrP UTR inh)
CCN(CCCl)c1cc(CN(C)C)cc(NC(=O)c2ccc(C(=O)Nc3cc(CN(C)C)cc(N(CC)CCCl)c3)cc2)c1	PrP UTR inh 95 (no result: BioA inh) | PrP UTR cherry 91
Nc1ccc(-c2cc3ccccc3c(=O)o2)cc1	PrP UTR inh 70 | PrP UTR cherry 68
C[C@H]1CN([C@@H](C)CO)C(=O)c2cccc(NS(=O)(=O)c3ccccc3)c2O[C@@H]1CN(C)CC1CCCCC1	none (no result: PfHsp40 rescue, FadD28 binding, Y pestis TopoI, PrP UTR inh)
COc1ccc(C(=O)/C=C2\Sc3ccccc3N2C)cc1	none (no result: BioA inh)
C[C@H]1CCC/C=C/C2C[C@H](O)CC2[C@H](O)/C=C/C(=O)O1 (stereo not given in full)	PrP UTR inh 81 (no result: TcdB inh) | PrP UTR cherry 90
CC(C)Cn1c(-c2cccc(S(=O)(=O)N3CCOCC3)c2)n[nH]c1=S	PrP UTR inh 77 | PrP UTR cherry inactive
COC(=O)c1ccc(CN2C(=O)NC(CC(C)C)C2=O)cc1 (stereo not given)	PrP UTR inh 81 | PrP UTR cherry inactive
CC(=O)O[C@H]1C[C@@H]2OC3C=C(C)CCC3(C)[C@@]1(C)[C@@]21CO1 (stereo not given in full)	PrP UTR inh 72 (no result: PfHsp40 rescue, BioA inh) | PrP UTR cherry 59
CCCC[C@@H](C)C[C@@H](C)C(=O)N(C)[C@@H](CC(C)C)C(=O)N[C@H](C(=O)N(C)[C@H](C(=O)N1C[C@@H](O)C[C@H]1C(=O)N1C(=O)C=C[C@@H]1C)C(C)C)C(C)OC(C)=O (stereo not given in full)	PrP UTR inh 85 (no result: TcdB inh) | PrP UTR cherry 96
COC(=O)C[C@@H]1C[C@H]2c3cc(NC(=O)Nc4ccc(C(F)(F)F)cc4)ccc3O[C@H]2[C@@H](CO)O1	none (no result: PfHsp40 rescue, FadD28 binding, Y pestis TopoI, PrP UTR inh)
CCN(CC)C1CCCCC1NS(=O)(=O)c1ccc(Cl)cc1 (stereo not given)	PrP UTR inh 80 | PrP UTR cherry inactive
Cc1ccc(S(=O)(=O)N(C)c2c(C)ccc(S(=O)(=O)NC(C)(C)C)c2C)cc1	PrP UTR inh 82 (no result: BioA inh) | PrP UTR cherry inactive
CC1=CC2OC3CC4OC(=O)C=CC=CC(=O)OCCC(C)C(O)C(=O)OCC2(CC1)C4(C)C31CO1 (stereo not given)	PrP UTR inh 94 (no result: PfHsp40 rescue, BioA inh) | PrP UTR cherry 93
Cc1nc(SCC(=O)Nc2nccs2)c(C#N)c(C)c1C	PrP UTR inh 71 | PrP UTR cherry 69
CCN1C=CC(=C2C(=O)c3ccccc3C2=O)C=C1	PrP UTR inh 88 (no result: TcdB inh) | PrP UTR cherry 91
COc1ccc2cc(C(N)=O)/c(=N\NC(=O)c3ccccc3)oc2c1	PrP UTR inh 53 | PrP UTR cherry inactive
COc1ccc(-[n+]2c(C)cc(/C=C3\Sc4ccccc4N3C)cc2C)cc1	PfHsp40 rescue inconclusive, PrP UTR inh 66 (no result: BioA inh) | PrP UTR cherry inconclusive
O=C(C[C@H]1C[C@H]2c3cc(NC(=O)C4CCOCC4)ccc3O[C@H]2[C@H](CO)O1)NCCN1CCCCC1	none (no result: PfHsp40 rescue, FadD28 binding, Y pestis TopoI, PrP UTR inh)
O=c1oc2ccccc2cc1-c1cn2ccccc2n1	PrP UTR inh 81 (no result: BioA inh) | PrP UTR cherry inconclusive
CCc1ccc(-c2cn3nc(C)c(C)nc3n2)cc1	PrP UTR inh 85 (no result: TcdB inh) | PrP UTR cherry inactive
COc1cc(-c2cc(-c3ccccc3)nc(SCC(=O)Nc3nccs3)c2C#N)cc(OC)c1OC	none (no result: TcdB inh)
COc1ccc(NC(=O)CN2C(=O)NC(C)(c3ccc(C)cc3)C2=O)c([N+](=O)[O-])c1 (stereo not given)	none
CC(C)(C)C(=O)Nc1ccc(NC(=O)c2ccco2)nc1	PrP UTR inh 88 | PrP UTR cherry 94
Cc1ccc(Sc2cnc3ccccc3n2)cc1	PrP UTR inh 88 (no result: TcdB inh) | PrP UTR cherry inactive
